Measurements as given in PubChem BioAssay (NCATS).
Inconclusive results are not listed. A call without a number means that no potency is given here. Calls of active or inactive are those of the source. Calls follow the shape of the dose curve; as a rule, active = well fitted curve in the direction sought with a large enough effect; inconclusive = small, poorly fitted or top-dose-only effect, or another doubt; inactive = no such curve, though single readings can be large; an effect the other way counts as inactive or inconclusive.

How the values were obtained:
[1] = qHTS assay for measurement of the activity of small molecule inhibitors on Zika virus induced Caspase-3 activity in human astrocytoma cells (AID 1224859)
In short: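 Luminescence read-out (Caspase-Glo 3/7, 30 min RT) of caspase activity in SNB-19 cells infected 6 h with ZIKV, 2 FFU/cell, after 1 h compound pretreatment; % inhibition from induction normalised to uninfected (0%) and infected (100%) wells.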

[2] = qHTS assay to identify small molecule inhibitors of chordoma cells - UCH-1 (AID 1259355); also: nearly all actives have a fitted effect of over 55% in size; also: potency is read from the fitted curve at half-maximal effect; series mostly up to about 46 µM
In short: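 Seed 800 cells per well; incubate overnight at 37 C, 5% CO2. Add test compounds (15 concentrations), then the auranofin–topoisomerase-agent combination. Incubate 48hr, add CellTiter-Glo, wait 30min, read luminescence.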

[3] = qHTS assay to identify small molecule inhibitors of chordoma cells - UCH-2 (AID 1259356); also: potency is read from the fitted curve at half-maximal effect
[4] = qHTS Screen of the MIPE 4.0 Collection Against Ewings Sarcoma (RDES) (AID 1259252); also: nearly all actives have a fitted effect of over 35% in size
In short: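 Cells plated in serum-containing RPMI (5% FBS) and treated with compound dilutions for 48 h. Readout luminescent viability; normalization relied on vehicle (no inhibition) and media-only columns (full inhibition).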

[5] = qHTS Screen of the MIPE 4.0 Collection Against Ewings Sarcoma (TC71) (AID 1259253); also: nearly all actives have a fitted effect of over 40% in size
Excerpt: (§1) There is a large unmet medical need for treatments for Ewing sarcoma, a pediatric sarcoma. We sought to identify compounds that inhibited Ewing sarcoma cells in vitro with the goal to then test promising drugs in two drug combinations in vitro to look for synergistic drug combinations. Promising combinations would then proceed to additional validation, including in vivo testing.
(§2) Using the NCATS developed oncology compound library called the Mechanism of Interrogation Plate (MIPE), four Ewing sarcoma cell lines were evaluated (TC32, TC71, RDES, EW8). Compounds, in a 12-point titration series, were incubated with cells for 48 hours and the read out was cell viability (CellTiter-Glo from Promega). These initial experiments were used to select appropriate concentrations of each single agent for subsequent two-drug matrix combinations such that the concentrations in the matrices would span both activity and non-activity.
(§3) Cells, in the log phase of growth, were seeded in 5 uL of RPMI plus 5% FBS, […] L-glutamine, 100 U/ml penicillin and 100 ug/ml streptomycin into 1536-well solid-bottom white tissue culture treated Greiner Bio One Plates (789173-F) using a MultiDrop Combi (Thermofisher Scientific) dispenser and a small sterile cassette. One column was media alone to be used as a :"no cells" control. The plates were then covered with sterilized stainless steel gasketed lids from Kalypsys. After allowing cells to attach for 4 hours, 23 nL of test compound or control (negative control DMSO and positive control 9.2 uM Bortezomib-final) were added from a 1536-well polypropylene compound source plate to each well using a 1536 head pin tool from Kalypsys. Cells were then incubated for 48 hours at 37C, 95% relative humidity and 5% CO2. After 48 hours, plates were removed from the incubator and 3 uL of CellTiter-Glo (Promega) was added using an Aurora Flying Reagent Dispenser Bioraptor. Plates were incubated at room temperature for 10 minutes prior to reading the luminescence on the Viewlux (PerkinElmer). The relative luciferase units are used to calculate the percent activity using the activity of DMSO in the cells and no cells columns for normalization of no inhibition and full inhibition respectively.

[6] = qHTS Screen of the MIPE 4.0 Collection Against Ewings Sarcoma (EW8) (AID 1259255); also: nearly all actives have a fitted effect of over 35% in size
Excerpt: as §1, §2
as §3, with “The relative luciferase units are used to calculate the percent activity using the activity of DMSO in the cells and no cells columns for normalization of no inhibition and full inhibition respectively.” left out

[7] = Identifying Small Molecule Inhibitors of Pancreatic Cancer Stem Cells (A2780, Spheroid) (AID 1259357);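 also: spheroids pre-formed over 14 days in stem cell medium on hydrogel; compound exposure lasted 48 h before the ATP luminescence read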
In short: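 Pre-formed 14-day tumor spheroids or adherent cells dosed and incubated 48 h, 37C, 5% CO2. Viability assessed by CellTiter-Glo.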

[8] = Identifying Small Molecule Inhibitors of Pancreatic Cancer Stem Cells (SN12C, Adherent) (AID 1259358);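 also: cell survival measured after 48 h of compound exposure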
Excerpt: (§4) Progenitor-like cancer cells, often referred to as cancer stem cells (CSC), are believed to be the drivers of therapeutic resistance and rapid recurrence. CSCs are postulated to reside in specific niches characterized by low oxygen tension, limited nutrient supply, and high redox load. Selectively targeting CSC, alone or in combination with cytotoxic agents, as a means to produce durable remissions is an appealing concept. Modeling these cells in in vitro setting is an important step in finding new therapies and/or targets. Multiple reports highlight that forcing cells in culture into 3-dimensionaly architectures (spheroids) re-establishes key progenitor-like transcriptional signatures. Pancreatic cancer is among the diseases with the most dismal outlook which is driven, largely, by recurance following front-line therapies. […]
(§5) Multicellular tumor spheroids from Panc1, MiaPaCa-2, and the primary low-passage tissue culture line SB.06 were seeded in stem cell media (SCM) in nonadherent 6-well plates coated with hydrogel (Corning Life Sciences, Chelmsford, Mass) and pancreatic spheres generated for 14 days before screening. […] Plates were incubated at room temperature for 10 minutes prior to reading the luminescence on the Viewlux (PerkinElmer). […]

[9] = Identifying Small Molecule Inhibitors of Pancreatic Cancer Stem Cells (SN12C, Spheroid) (AID 1259360)
Excerpt: as §4, §5

C[C@H]1C(=O)O[C@@H]2CCN3CC=C(COC(=O)[C@](C)(O)[C@]1(C)O)[C@H]23
outcome [1]: inactive | Potency [2]: inactive | Potency [3]: inactive

COP(=O)(OC)OC=C(Cl)Cl
outcome [1]: inactive | Potency [2]: inactive | Potency [3]: inactive

C[C@]12Cc3nonc3C[C@@H]1CC[C@@H]1[C@@H]2CC[C@@]2(C)[C@H]1CC[C@]2(C)O
outcome [1]: inactive | Potency [2]: inactive | Potency [3]: inactive

C[N+]1(C)[C@@H]2CC[C@H]1CC(OC(=O)C(CO)c1ccccc1)C2 (some centres not stated)
outcome [1]: inactive | Potency [2]: inactive | Potency [3]: inactive

Cc1ccc(N=CN(C)C=Nc2ccc(C)cc2C)c(C)c1
outcome [1]: inactive | Potency [2]: inactive | Potency [3]: inactive

CN1CCc2cc(Cl)c(O)cc2[C@H]2c3ccccc3CC[C@@H]21
outcome [1]: inactive | Potency [2]: inactive | Potency [3]: inactive

CCN(CC)CCOC(=O)C(C)(c1ccccc1)c1ccccc1
outcome [1]: inactive | Potency [2]: inactive | Potency [3]: inactive

CN1C[C@@H](NS(=O)(=O)N(C)C)C[C@@H]2c3cccc4c3c(cn4C)C[C@H]21
outcome [1]: inactive | Potency [2]: inactive | Potency [3]: inactive

CCC(=O)O[C@H]1CC[C@H]2[C@@H]3CCC4=CC(=O)CC[C@]4(C)[C@H]3CC[C@]12C
outcome [1]: inactive | Potency [2]: inactive | Potency [3]: inactive

CC(Cc1ccccc1)NCc1ccccc1Cl (configuration not stated)
outcome [1]: inactive | Potency [2]: inactive | Potency [3]: inactive

NCc1cccnc1
outcome [1]: inactive | Potency [2]: inactive | Potency [3]: inactive

CCS(=O)(=O)C(C)(C)S(=O)(=O)CC
outcome [1]: inactive | Potency [2]: inactive | Potency [3]: inactive

O=C1NCN(c2ccccc2)C12CCN(CCCOc1ccc(F)cc1)CC2
outcome [1]: inactive | Potency [2]: inactive | Potency [3]: inactive

N#Cc1nn(-c2c(Cl)cc(C(F)(F)F)cc2Cl)c(N)c1S(=O)C(F)(F)F (configuration not stated)
outcome [1]: inactive | Potency [2]: inactive | Potency [3]: inactive

C#C[C@]1(O)C=C[C@H]2[C@@H]3CCC4=CC(=O)CC[C@@H]4[C@H]3CC[C@@]21CC
outcome [1]: inactive | Potency [2]: inactive | Potency [3]: inactive

CC(C)=C[C@@H]1[C@@H](C(=O)OCc2coc(Cc3ccccc3)c2)C1(C)C
outcome [1]: inactive | Potency [2]: inactive | Potency [3]: inactive

C[C@H](N)[C@H](O)c1ccc(O)c(O)c1
outcome [1]: inactive | Potency [2]: inactive | Potency [3]: inactive

CCNc1nc(Cl)nc(NCC)n1
outcome [1]: inactive | Potency [2]: inactive | Potency [3]: inactive

c1ccc2nc(N3CCNCC3)ccc2c1
outcome [1]: inactive | Potency [3]: inactive

CN1[C@@H]2CC[C@H]1CC(OC(=O)c1cc(Cl)cc(Cl)c1)C2 (some centres not stated)
outcome [1]: inactive | Potency [3]: inactive

C=CCOC(Cn1ccnc1)c1ccc(Cl)cc1Cl (configuration not stated)
outcome [1]: inactive | Potency [2]: inactive | Potency [3]: inactive

CN(C)C(=O)Oc1cc(OC(=O)N(C)C)cc(C(O)CNC(C)(C)C)c1 (configuration not stated)
outcome [1]: inactive | Potency [3]: inactive

C=CCN1CC[C@]23CCCC[C@H]2[C@H]1Cc1ccc(O)cc13
Potency [2]: inactive | Potency [3]: inactive

CNC(=O)Oc1cccc2ccccc12
Potency [2]: inactive | Potency [3]: inactive

CCCCCCCCC(=O)NCc1ccc(O)c(OC)c1
outcome [1]: inactive | Potency [3]: inactive

NC(=O)CN1CCCC1=O
outcome [1]: inactive | Potency [3]: inactive

C[C@@H]1O[C@@H](O[C@@H]2C=C3CC[C@@H]4[C@H](CC[C@]5(C)[C@@H](c6ccc(=O)oc6)CC[C@]45O)[C@@]3(C)CC2)[C@H](O)[C@H](O)[C@H]1O
outcome [1]: inactive | Potency [2]: 100 nM (active) | Potency [3]: 24.8 nM (active)

COP(=S)(OC)Oc1ccc(Sc2ccc(OP(=S)(OC)OC)cc2)cc1
Potency [2]: inactive | Potency [3]: inactive

Cc1ncc2n1-c1ccc(Cl)cc1C(c1ccccc1F)=NC2
outcome [1]: inactive | Potency [2]: inactive | Potency [3]: inactive

C[C@@H]1CN(C2CCC(C#N)(c3ccc(F)cc3)CC2)CC[C@]1(C(=O)O)c1ccccc1 (some centres not stated)
outcome [1]: inactive | Potency [3]: inactive

CCC1(c2ccccc2)CCC(=O)NC1=O (configuration not stated)
Potency [2]: inactive | Potency [3]: inactive

CCCCCCCCCCCC[N+](C)(C)CCOc1ccccc1
outcome [1]: inactive | Potency [3]: inactive

c1cc2c(c(N3CCNCC3)c1)OCCO2
Potency [2]: inactive | Potency [3]: inactive

COc1cc(N)c(Cl)cc1C(=O)NC1CN2CCC1CC2 (configuration not stated)
Potency [2]: inactive | Potency [3]: inactive

Clc1ccc(CSC(Cn2ccnc2)c2ccc(Cl)cc2Cl)cc1 (configuration not stated)
Potency [2]: inactive | Potency [3]: inactive

CN(C)C(=S)SSC(=S)N(C)C
Potency [3]: inactive

C[C@@H]1CC[C@H]2[C@@H](C)C(=O)O[C@@H]3O[C@@]4(C)CC[C@@H]1[C@]32OO4
outcome [1]: inactive | Potency [2]: inactive | Potency [3]: inactive

OC(O)C(Cl)(Cl)Cl
outcome [1]: inactive | Potency [3]: inactive

NC(=O)OCCCc1ccccc1
outcome [1]: inactive | Potency [2]: inactive | Potency [3]: inactive

Clc1ccc(C(OCCN2CCCCC2)c2ccccc2)cc1 (configuration not stated)
outcome [1]: inactive | Potency [3]: inactive

CN1C(=O)CN=C(c2ccccc2)c2cc([N+](=O)[O-])ccc21
Potency [3]: inactive

O=C(O)c1nn(Cc2ccc(Cl)cc2Cl)c2ccccc12
Potency [4]: inactive | Potency [5]: inactive | Potency [6]: inactive | Potency [2]: inactive | Potency [3]: inactive | outcome [7]: inactive | outcome [8]: inactive | outcome [9]: inactive

CC(C)NCC(O)c1ccc(N)c(C#N)c1 (configuration not stated)
Potency [2]: inactive | Potency [3]: inactive

C[C@]12CC[C@H](O)CC1=CC[C@@H]1[C@@H]2CC[C@]2(C)C(=O)CC[C@@H]12
outcome [1]: inactive | Potency [3]: inactive

CC[n+]1c(-c2ccccc2)c2cc(N)ccc2c2ccc(N)cc21
Potency [2]: 7940 nM (active) | Potency [3]: inactive
